Publication PMC7862700, “An all-to-all approach to the identification of sequence-specific readers for epigenetic DNA modifications on cytosine”

What was measured:
Experiment in all cases: DAPPL (digital affinity profiling via proximity ligation, sequencing); 10 mM Tris-HCl pH 7.5, 50 mM NaCl, 1 mM DTT, 4% glycerol, room temperature, 30 min; GST-TFs on glutathione beads, 16-mer random dsDNA library, 0.1% formaldehyde crosslink after washing; high values mean tight binding
Conditions in all cases: protein: recombinant; tags: N-terminal GST; dsDNA, one strand shown
[1] = molecular target: T1, FLI1 (Homo sapiens, UniProt Q01543 1-452)
T1 sequence: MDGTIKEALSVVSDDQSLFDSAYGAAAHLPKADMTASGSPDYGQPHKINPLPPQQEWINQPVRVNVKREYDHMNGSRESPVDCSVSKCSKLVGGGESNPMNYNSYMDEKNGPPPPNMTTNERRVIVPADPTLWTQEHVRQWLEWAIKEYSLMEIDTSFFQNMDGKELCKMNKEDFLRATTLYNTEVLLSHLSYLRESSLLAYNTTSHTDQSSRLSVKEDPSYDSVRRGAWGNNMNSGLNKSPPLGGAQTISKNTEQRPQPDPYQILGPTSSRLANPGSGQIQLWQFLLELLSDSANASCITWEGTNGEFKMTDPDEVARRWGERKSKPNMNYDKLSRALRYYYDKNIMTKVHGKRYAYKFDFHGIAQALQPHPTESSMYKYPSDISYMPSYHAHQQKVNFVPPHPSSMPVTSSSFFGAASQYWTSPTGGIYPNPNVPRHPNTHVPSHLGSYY
Procedure, shortened: (§1)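 Binding signal is each hexamer's read frequency for a factor divided by its frequency in the tag-only sample. The factors were GST-fused human transcription factors from yeast, captured on glutathione beads, DNA-barcoded and pooled with that sample. Pools were incubated with 200 nmole of a random double-stranded 16-mer DNA library in Tris/NaCl/DTT/glycerol buffer at room temperature for 30 min, then washed, crosslinked with 0.1% formaldehyde, proximity-ligated with BsaI/T4 ligase (1 h, 37 °C), PCR-amplified and sequenced on an Illumina NextSeq500.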

[2] = molecular target: T2, ELK1 (Homo sapiens, UniProt P19419 1-428)
T2 sequence: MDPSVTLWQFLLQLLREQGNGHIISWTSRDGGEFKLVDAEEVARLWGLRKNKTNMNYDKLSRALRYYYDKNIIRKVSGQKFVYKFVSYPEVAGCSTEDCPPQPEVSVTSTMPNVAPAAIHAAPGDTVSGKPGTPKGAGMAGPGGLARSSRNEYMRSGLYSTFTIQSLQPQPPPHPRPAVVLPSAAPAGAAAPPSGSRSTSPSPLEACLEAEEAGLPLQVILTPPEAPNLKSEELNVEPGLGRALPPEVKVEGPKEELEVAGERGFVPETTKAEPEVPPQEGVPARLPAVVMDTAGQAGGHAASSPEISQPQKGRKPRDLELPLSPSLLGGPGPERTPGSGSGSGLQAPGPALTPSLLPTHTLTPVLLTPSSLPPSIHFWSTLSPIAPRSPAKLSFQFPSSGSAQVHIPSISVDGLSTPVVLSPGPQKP
Procedure, shortened: as §1

[3] = molecular target: T3, GABPA (Homo sapiens, UniProt Q06546 1-454)
T3 sequence: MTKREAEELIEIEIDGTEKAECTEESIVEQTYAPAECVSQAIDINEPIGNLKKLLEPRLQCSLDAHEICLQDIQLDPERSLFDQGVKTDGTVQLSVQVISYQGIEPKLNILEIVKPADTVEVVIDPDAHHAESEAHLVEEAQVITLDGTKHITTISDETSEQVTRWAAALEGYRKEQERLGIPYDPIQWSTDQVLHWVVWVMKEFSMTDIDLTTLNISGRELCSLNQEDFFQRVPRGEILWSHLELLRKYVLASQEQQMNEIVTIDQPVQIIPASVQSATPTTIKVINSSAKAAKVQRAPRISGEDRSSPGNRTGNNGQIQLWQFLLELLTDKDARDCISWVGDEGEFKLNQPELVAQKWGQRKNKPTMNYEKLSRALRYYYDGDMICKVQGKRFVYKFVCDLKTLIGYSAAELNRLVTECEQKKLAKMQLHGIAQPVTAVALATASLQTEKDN
Procedure, shortened: as §1

[4] = molecular target: T4, ERG (Homo sapiens, UniProt P11308 1-479)
T4 sequence: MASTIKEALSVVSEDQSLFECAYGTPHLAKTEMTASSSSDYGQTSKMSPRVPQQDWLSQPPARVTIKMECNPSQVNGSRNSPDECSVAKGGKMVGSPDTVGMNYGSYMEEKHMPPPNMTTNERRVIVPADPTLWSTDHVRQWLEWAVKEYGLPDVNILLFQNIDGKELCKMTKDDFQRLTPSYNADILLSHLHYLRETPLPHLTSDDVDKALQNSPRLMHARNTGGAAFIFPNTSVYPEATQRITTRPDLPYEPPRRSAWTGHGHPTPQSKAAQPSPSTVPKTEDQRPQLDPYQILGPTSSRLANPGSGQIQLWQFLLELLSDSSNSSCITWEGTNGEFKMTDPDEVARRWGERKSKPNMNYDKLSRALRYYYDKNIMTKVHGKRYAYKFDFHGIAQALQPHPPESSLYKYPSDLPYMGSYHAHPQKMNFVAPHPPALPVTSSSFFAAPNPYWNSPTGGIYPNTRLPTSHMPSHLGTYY
Procedure, shortened: as §1

[5] = molecular target: ELF1 (Homo sapiens, UniProt P32519 1-619)
Chain of ELF1 (P32519 whole entry): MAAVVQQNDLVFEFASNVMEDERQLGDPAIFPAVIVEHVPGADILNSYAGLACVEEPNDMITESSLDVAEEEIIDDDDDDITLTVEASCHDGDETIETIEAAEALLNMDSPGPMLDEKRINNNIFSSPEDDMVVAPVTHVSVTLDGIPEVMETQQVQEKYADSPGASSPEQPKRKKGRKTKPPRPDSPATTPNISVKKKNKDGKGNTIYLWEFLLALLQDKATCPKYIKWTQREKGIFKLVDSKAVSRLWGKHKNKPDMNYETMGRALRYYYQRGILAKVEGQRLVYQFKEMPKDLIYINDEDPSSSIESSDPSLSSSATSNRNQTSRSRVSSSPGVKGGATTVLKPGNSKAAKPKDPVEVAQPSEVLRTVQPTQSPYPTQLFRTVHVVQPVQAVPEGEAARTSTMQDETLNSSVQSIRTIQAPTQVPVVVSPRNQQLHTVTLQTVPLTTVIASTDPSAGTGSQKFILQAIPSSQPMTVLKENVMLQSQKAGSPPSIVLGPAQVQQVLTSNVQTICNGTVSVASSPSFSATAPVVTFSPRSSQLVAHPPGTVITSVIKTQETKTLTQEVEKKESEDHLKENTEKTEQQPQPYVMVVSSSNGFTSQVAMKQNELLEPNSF
Procedure, shortened: as §1

[6] = molecular target: T5, EHF (Homo sapiens, UniProt Q9NZC4 1-300)
T5 sequence: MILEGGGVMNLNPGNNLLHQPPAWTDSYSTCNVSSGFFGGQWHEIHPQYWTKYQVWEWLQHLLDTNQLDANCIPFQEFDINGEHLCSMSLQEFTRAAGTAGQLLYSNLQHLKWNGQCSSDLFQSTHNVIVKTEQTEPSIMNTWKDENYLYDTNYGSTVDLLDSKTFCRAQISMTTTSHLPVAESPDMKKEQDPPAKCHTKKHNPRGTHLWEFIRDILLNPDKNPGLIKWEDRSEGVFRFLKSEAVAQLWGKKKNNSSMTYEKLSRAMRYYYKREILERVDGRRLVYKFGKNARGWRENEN
Procedure, shortened: as §1

[7] = molecular target: SPI1 (Homo sapiens, UniProt P17947 1-270)
Procedure, shortened: as §1

[8] = molecular target: SPIB (Homo sapiens, UniProt Q01892 1-262)
Chain of SPIB (Q01892 whole entry): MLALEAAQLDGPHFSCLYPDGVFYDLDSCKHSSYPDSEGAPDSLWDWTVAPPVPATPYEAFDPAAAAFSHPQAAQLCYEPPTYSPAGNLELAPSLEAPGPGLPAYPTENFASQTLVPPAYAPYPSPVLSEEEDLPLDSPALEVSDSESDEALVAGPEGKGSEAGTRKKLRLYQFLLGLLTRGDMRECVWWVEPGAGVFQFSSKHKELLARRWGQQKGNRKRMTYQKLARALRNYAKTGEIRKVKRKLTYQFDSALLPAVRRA
Procedure, shortened: as §1

[9] = molecular target: T6, ELK3 (Homo sapiens, UniProt P41970 1-407)
T6 sequence: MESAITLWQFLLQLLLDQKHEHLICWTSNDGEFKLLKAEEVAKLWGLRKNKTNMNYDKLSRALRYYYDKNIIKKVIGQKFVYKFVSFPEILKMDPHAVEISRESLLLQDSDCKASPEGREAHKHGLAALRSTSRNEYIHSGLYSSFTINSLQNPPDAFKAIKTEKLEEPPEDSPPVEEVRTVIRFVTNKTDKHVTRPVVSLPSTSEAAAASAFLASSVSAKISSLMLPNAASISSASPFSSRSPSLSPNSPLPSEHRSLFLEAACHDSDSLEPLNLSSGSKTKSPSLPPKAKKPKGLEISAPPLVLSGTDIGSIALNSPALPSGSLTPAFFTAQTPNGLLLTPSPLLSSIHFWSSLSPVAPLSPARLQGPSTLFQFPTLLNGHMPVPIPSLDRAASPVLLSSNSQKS
Procedure, shortened: as §1

Sequence	binding signal [1]	binding signal [2]	binding signal [3]	binding signal [4]	binding signal [5]	binding signal [6]	binding signal [7]	binding signal [8]	binding signal [9]
ACCAAT	1.35 fold enrichment (6-mer frequency, TF over GST control)	1.34 fold enrichment (6-mer frequency, TF over GST control)	1.4 fold enrichment (6-mer frequency, TF over GST control)	1.29 fold enrichment (6-mer frequency, TF over GST control)	1.34 fold enrichment (6-mer frequency, TF over GST control)	1.28 fold enrichment (6-mer frequency, TF over GST control)	1.3 fold enrichment (6-mer frequency, TF over GST control)	1.35 fold enrichment (6-mer frequency, TF over GST control)	1.34 fold enrichment (6-mer frequency, TF over GST control)
TAATTC	1.5 fold enrichment (6-mer frequency, TF over GST control)	1.36 fold enrichment (6-mer frequency, TF over GST control)	1.48 fold enrichment (6-mer frequency, TF over GST control)	1.48 fold enrichment (6-mer frequency, TF over GST control)	1.48 fold enrichment (6-mer frequency, TF over GST control)	1.37 fold enrichment (6-mer frequency, TF over GST control)	1.33 fold enrichment (6-mer frequency, TF over GST control)	1.51 fold enrichment (6-mer frequency, TF over GST control)	1.58 fold enrichment (6-mer frequency, TF over GST control)
ACGTTC	1.31 fold enrichment (6-mer frequency, TF over GST control)	1.45 fold enrichment (6-mer frequency, TF over GST control)	1.33 fold enrichment (6-mer frequency, TF over GST control)	1.39 fold enrichment (6-mer frequency, TF over GST control)	1.4 fold enrichment (6-mer frequency, TF over GST control)	1.3 fold enrichment (6-mer frequency, TF over GST control)	1.29 fold enrichment (6-mer frequency, TF over GST control)	1.37 fold enrichment (6-mer frequency, TF over GST control)	1.38 fold enrichment (6-mer frequency, TF over GST control)
TTCTAC	1.39 fold enrichment (6-mer frequency, TF over GST control)	1.43 fold enrichment (6-mer frequency, TF over GST control)	1.59 fold enrichment (6-mer frequency, TF over GST control)	1.53 fold enrichment (6-mer frequency, TF over GST control)	1.55 fold enrichment (6-mer frequency, TF over GST control)	1.49 fold enrichment (6-mer frequency, TF over GST control)	1.46 fold enrichment (6-mer frequency, TF over GST control)	1.6 fold enrichment (6-mer frequency, TF over GST control)	1.44 fold enrichment (6-mer frequency, TF over GST control)
